RE007 growth inh – less growth of the S. pombe RE007 Vpr strain | S. pombe RE007 Vpr strain, BacTiter-Glo ATP luminescence, 24 h | Potency, µM (top dose mostly 92.2 µM), without a hit: at the highest dose activity change, negative = less growth, actives largely listed as inhibitors | 360,000 tested, 0.21% active | AID 651644; active = well fitted falling curve with a large enough effect; inconclusive = small, poorly fitted or top-dose-only effect; inactive = no such curve, though single readings can be large or run the other way; note: nearly all actives have a fitted effect of over 50% in size
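Fission yeast strain RE007, carrying one chromosomally integrated HIV-1 vpr copy, was seeded at OD 0.01 in PMG+AL medium with 23 nL pinned compound. After 24 h at 30 °C and 99% humidity, viability was read by BacTiter-Glo luminescence.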
AmpC no deterg – AmpC beta-lactamase inhibition without detergent; AmpC nitrocefin hydrolysis, absorbance 480 nm, 0.0001% Triton; 330,000 tested, 0.52% active; P00811; Potency, µM (highest dose often 57.1 µM), for the others: at the top dose activity change, negative = inhibition, hits mostly inhibitors;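 note: plate controls were no compound for no effect and no enzyme for full effect; nearly all actives have a fitted effect of over 20% in size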
Target sequence (P00811 whole entry, looked up): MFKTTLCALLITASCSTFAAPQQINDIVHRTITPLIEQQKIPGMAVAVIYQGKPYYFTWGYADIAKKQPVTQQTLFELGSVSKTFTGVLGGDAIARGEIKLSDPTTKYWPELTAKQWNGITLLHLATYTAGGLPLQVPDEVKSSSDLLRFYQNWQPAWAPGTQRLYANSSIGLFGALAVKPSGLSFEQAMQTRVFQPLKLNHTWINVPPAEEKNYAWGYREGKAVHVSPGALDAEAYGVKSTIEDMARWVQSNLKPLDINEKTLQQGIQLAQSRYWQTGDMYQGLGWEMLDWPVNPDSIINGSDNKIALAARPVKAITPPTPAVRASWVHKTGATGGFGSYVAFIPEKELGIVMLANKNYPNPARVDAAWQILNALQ
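AmpC (5.3 nM in the dispensed reagent) in 20 mM phosphate pH 7.0 with 0.01% (detergent screen) or 0.0001% Triton X-100 was preincubated with compounds for 15 min at room temperature. Nitrocefin was then added from an 800 uM solution, and hydrolysis was followed at 480 nm.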
AMA1-RON2 inh – inhibitors of Plasmodium falciparum AMA1-RON2 interaction | Potency, µM (series often up to 58.2 µM), without a hit: top-dose activity change, negative = inhibition, most hits filed as inhibitors | AlphaScreen AMA1-biotinylated RON2 peptide binding | AID 720542 | 360,000 tested, 0.2% active;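 note: 0% = vehicle wells and -100% = peptide control; nearly all actives have a fitted effect of over 45% in size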
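AMA1 (3D7) with his tag at 25 nM final met compounds first, then biotinylated RON2 peptide at 25 nM; detection used donor plus acceptor beads, 10 µg/mL apiece, read by AlphaScreen after 30 min at room temperature.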
AmpC inh detg – inhibitors of E. coli AmpC beta-lactamase with detergent; AmpC hydrolysis of nitrocefin, absorbance 480 nm, 0.01% Triton; 370,000 tested, 0.041% active; AID 485294; Potency, µM (doses to about 114 µM), without a hit: top-dose activity change, negative = inhibition, actives largely listed as inhibitors;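 note: 0% = no-compound wells and -100% = no-enzyme wells; nearly all actives have a fitted effect of over 25% in size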
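20 mM phosphate pH 7.0 + 0.01% (detergent screen) or 0.0001% Triton X-100; 5.3 nM AmpC reagent; cpd preinc 15 min RT; nitrocefin (800 uM stock) to start; A480 q20 s × 4 min; Activity was normalised to no-enzyme and no-compound control wells.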
Sm TGR inh – S. mansoni TGR enzyme inhibition | Q962Y6 | purified TGR, DTNB reduction, TNB absorbance 405 nm | Potency, µM (series often up to 114 µM), without a hit: top-dose activity change, negative = inhibition, usual class: inhibitors | 360,000 tested, 3% active; note: nearly all actives have a fitted effect of over 60% in size
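First, TGR (20 nM dispensed) and NADPH were mixed with compound. Second, a 15 min room-temperature incubation followed. Third, further NADPH and then DTNB were added to start the reaction. Finally, TNB absorbance was monitored kinetically.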
An asterisk follows results filed as active; [ ] = dose if it differs, or a comment. This is a sample that favours compounds with a hit; in the whole collection about 3.2% have one here. Unless noted, calls come from the whole dose curve; as a rule, active = well fitted curve in the direction sought with a large enough effect; inconclusive = small, poorly fitted or top-dose-only effect, or another doubt; inactive = no such curve, though single readings can be large; an effect the other way counts as inactive or inconclusive. Unless noted, % is set by controls: 0 for no effect and ±100 for the full control effect; potency is the fitted concentration of half-maximal effect.

Screening CN(C)S(=O)(=O)c1cccc(-n2sc3ccccc3c2=O)c1 returned RE007 growth inh -11%, AmpC no deterg 35µM*, AMA1-RON2 inh 8%, AmpC inh detg -2% and Sm TGR inh inconclusive.
CCN(CC)S(=O)(=O)c1ccc2c(c1)N(CC(=O)N1CCN(c3ccccc3F)CC1)C(=O)CO2 was read as AmpC inh detg 0% and Sm TGR inh -2%.
`Cc1ccccc1NC(=O)COC(=O)c1ccc(S(C)(=O)=O)c([N+](=O)[O-])c1` gave RE007 growth inh -4%, AmpC no deterg -11%, AMA1-RON2 inh 15%, AmpC inh detg -9% and Sm TGR inh 1.4µM*.
Cc1oc(-c2ccc(Cl)cc2)cc1-c1nn2c(-c3ccoc3C)nnc2s1 was read as RE007 growth inh inconclusive, AmpC no deterg 21%, AMA1-RON2 inh 5%, AmpC inh detg -9% and Sm TGR inh 22µM*.
For COc1ccc2c3c([nH]c2c1)C(C)NCC3 (stereo not given) the results were RE007 growth inh -5%, AmpC no deterg -33%, AMA1-RON2 inh -22%, AmpC inh detg 6% and Sm TGR inh 11µM*.
`CC(=O)c1ccc(Nc2cc(C)nc3nc(Cc4ccccc4)nn23)cc1` gave AmpC inh detg 19% and Sm TGR inh 5%.
`CC1CCCC(C)N1/N=C/C=C/c1ccccc1[N+](=O)[O-]` (stereo not given) gave RE007 growth inh -20%, AmpC no deterg -14%[11.4 µM], AMA1-RON2 inh 16µM*, AmpC inh detg -11% and Sm TGR inh -4%.
`CCCc1nc2ccccc2n1C(C(=O)NC(C)(C)C)C1CC1` (stereo not given) gave RE007 growth inh 5% and AMA1-RON2 inh -4%.
`CC(C)(C)C1c2[nH]c3ccccc3c2CCN1CCCn1cccn1` (stereo not given) gave RE007 growth inh -6%, AmpC no deterg -2%, AMA1-RON2 inh 13%, AmpC inh detg 4% and Sm TGR inh 40µM*.
CC(C)(C)c1cc(CCC(=O)NNC(=S)NC(=O)c2ccccc2)cc(C(C)(C)C)c1O was read as RE007 growth inh 20%, AmpC no deterg 1.6µM*, AMA1-RON2 inh 88%, AmpC inh detg -11% and Sm TGR inh -11%.
`CC(=O)Nc1ccc(NC(=O)c2oc3c(c2C)-c2nn(Cc4ccccc4Cl)cc2CC3)cc1` gave AmpC inh detg 21% and Sm TGR inh 5%.
`O=C(COC(=O)c1ccc(NS(=O)(=O)c2cccs2)cc1)NCc1ccco1` gave RE007 growth inh 12%, AmpC no deterg -39%, AMA1-RON2 inh -13%, AmpC inh detg -5% and Sm TGR inh 11µM*.
For CCCOC(=O)c1cccc(NC(=O)c2c(-c3ccccc3Cl)noc2C)c1 the results were AmpC inh detg 7% and Sm TGR inh 12%.
Screening O=C1C(=O)N(C2CCNCC2)CCN1Cc1ccccc1 returned AmpC inh detg -1% and Sm TGR inh inconclusive.
COc1ccc(CN2CCN(C(=O)c3cc(OC)c(OC)c(OC)c3)CC2)cc1OC was read as RE007 growth inh 13%, AmpC no deterg 17%, AMA1-RON2 inh -5%, AmpC inh detg -8% and Sm TGR inh -19%.
COc1ccc(CCN2C(=O)c3oc4ccc(F)cc4c(=O)c3C2c2ccc(C(C)(C)C)cc2)cc1 (stereo not given) was read as AmpC inh detg 24% and Sm TGR inh -5%.
Screening Cc1cccc2nc(-c3cccc(NS(=O)(=O)c4ccccc4)c3)cn12 returned AmpC inh detg 3% and Sm TGR inh -1%.
`N#Cc1c(SCC(=O)Nc2nncs2)sc2c(O)cc(=O)[nH]c12` gave RE007 growth inh 2%, AmpC no deterg -37%, AMA1-RON2 inh -9%, AmpC inh detg inconclusive and Sm TGR inh 35µM*.
Screening COc1ccccc1-c1cc(C(=O)Nc2sc3c(c2C#N)CCC(C)C3)c2ccccc2n1 (stereo not given) returned RE007 growth inh 2%, AmpC no deterg inconclusive, AMA1-RON2 inh 12%, AmpC inh detg -6% and Sm TGR inh 21%.
O=S(=O)(c1ccc(Br)cc1)c1cnc2ccccc2n1 was read as RE007 growth inh -4%, AmpC no deterg -23%, AMA1-RON2 inh -27%, AmpC inh detg 2% and Sm TGR inh 14µM*.
For COc1cccc(/C=N/N2CCN(c3ccccc3OC)CC2)c1 the results were RE007 growth inh -25%, AmpC no deterg -5%, AMA1-RON2 inh inconclusive, AmpC inh detg 3% and Sm TGR inh -1%.
`COc1cc2c(cc1OC)C1O[C@](CCCCN3C(=O)c4ccccc4C3=O)(C2)OC2=C1C(=O)CC(C)(C)C2` gave AmpC no deterg 140%[11.4 µM], AmpC inh detg -13%[22.9 µM] and Sm TGR inh 4.5µM*.
`C=CC(O)(C#CCN(CC)CC)c1ccccc1` (stereo not given) gave RE007 growth inh -2%, AmpC no deterg -19%, AMA1-RON2 inh -1%, AmpC inh detg -2% and Sm TGR inh 45µM*.
For CCOC(=O)c1cnc(-c2ccccc2)nc1N1CCOCC1 the results were RE007 growth inh -3%, AmpC no deterg 41%, AMA1-RON2 inh -11%, AmpC inh detg -8% and Sm TGR inh -2%.
Screening O=c1c(-c2ccc(F)cc2)[n+]([O-])c2ccccc2n1OCc1ccccn1 returned RE007 growth inh -15%, AmpC no deterg -7%, AMA1-RON2 inh -2% and AmpC inh detg 1%.
COc1ccc2c(c1)c1c(c(=O)n(-c3cccc(C)c3)c(=O)n1CC(=O)NCc1ccc(C)cc1)n2C was read as AmpC inh detg 8% and Sm TGR inh -3%.
For O=C1N=C(N2CCN(c3ccccc3)CC2)S/C1=C/c1ccco1 the results were RE007 growth inh 4%, AmpC no deterg -38%, AMA1-RON2 inh -19%, AmpC inh detg -1% and Sm TGR inh inconclusive.
Screening CC(/C=C\C=C\c1ccccc1)=N\NC(=O)c1cncc(Br)c1 returned RE007 growth inh -24%, AmpC no deterg -33%, AMA1-RON2 inh 113%, AmpC inh detg 5% and Sm TGR inh 40µM*.
For Cc1cnc2c(c1SCC(=O)NCc1ccc(F)cc1)c(=O)n(C)c(=O)n2C the results were AmpC inh detg -3% and Sm TGR inh -7%.
Oc1c(Br)cc(Br)cc1/C=N/c1nccs1 was read as RE007 growth inh inconclusive, AmpC no deterg -50%, AMA1-RON2 inh 76%, AmpC inh detg -1% and Sm TGR inh 4µM*.
`Cc1ccc2[nH]c(=O)c(CN(Cc3ccco3)S(=O)(=O)c3c(C)ccc4nsnc34)cc2c1` gave RE007 growth inh -10%, AmpC no deterg -21%, AMA1-RON2 inh 4%, AmpC inh detg inconclusive and Sm TGR inh 28µM*.
